# How the values were obtained:
# Assay in all cases: PBM binding z-score (relative to random genomic background probes); higher = stronger binding; sequences stand for … in GC…GCGATTGACAGCGTAGAATGAAGG
# [1] = tested on: FXR:RXRa (NR concentration 270 nM, RXRa partner concentration 90 nM)
# How it was run: (§1)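 Ligand-free nuclear receptor dimers were applied to custom Agilent 4×180K protein-binding microarrays whose double-stranded probes carried direct-repeat seeds, single-nucleotide variants, half-site ablations and random human genomic background sequences in 34-nt variable regions. Incubation lasted 1 h. Binding z-scores were computed against the random background probes from regression-normalized fluorescence.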
# [2] = tested on: LXRa:RXRa (NR concentration 270 nM, RXRa partner concentration 90 nM)
# How it was run: as §1
# [3] = tested on: LXRa homodimer (NR concentration 270 nM)
# How it was run: as §1
# [4] = tested on: LXRb:RXRa (NR concentration 270 nM, RXRa partner concentration 90 nM)
# How it was run: as §1
# [5] = tested on: LXRb homodimer (NR concentration 270 nM)
# How it was run: as §1
# [6] = tested on: PPARa:RXRa (NR concentration 270 nM, RXRa partner concentration 90 nM)
# How it was run: as §1
# [7] = tested on: PPARg:RXRa (NR concentration 180 nM, RXRa partner concentration 90 nM)
# How it was run: as §1
# [8] = tested on: PPARg:RXRa 270nM:90nM, anti-RXR (NR concentration 270 nM, RXRa partner concentration 90 nM)
# How it was run: as §1
# [9] = tested on: PPARg:RXRa 30nM:10nM, anti-RXR (NR concentration 30 nM, RXRa partner concentration 10 nM)
# How it was run: as §1
# [10] = tested on: PPARg:RXRa 90nM:30nM, anti-RXR (NR concentration 90 nM, RXRa partner concentration 30 nM)
# How it was run: as §1
# [11] = tested on: PPARg:RXRa DBDmut IVT, anti-RXR (DBD mutation: RXRa K156A/R161A, NR concentration 270 nM, RXRa partner concentration 90 nM)
# How it was run: as §1
# [12] = tested on: PPARg:RXRa IVT, anti-PPARg (NR concentration 270 nM, RXRa partner concentration 90 nM)
# How it was run: as §1
# [13] = tested on: PPARg DBDmut:RXRa IVT, anti-PPARg (DBD mutation: PPARg1 K132A/R137A, NR concentration 270 nM, RXRa partner concentration 90 nM)
# How it was run: as §1
# [14] = tested on: PPARg DBDmut IVT, anti-PPARg (DBD mutation: PPARg1 K132A/R137A, NR concentration 270 nM)
# How it was run: as §1
# [15] = tested on: PPARg homodimer (NR concentration 180 nM)
# How it was run: as §1
# [16] = tested on: PXR homodimer (NR concentration 270 nM)
# How it was run: as §1
# [17] = tested on: RARa:RXR (NR concentration 270 nM, RXRa partner concentration 90 nM)
# How it was run: as §1
# [18] = tested on: RARa homodimer (NR concentration 270 nM)
# How it was run: as §1
# [19] = tested on: RARb:RXRa (NR concentration 270 nM, RXRa partner concentration 90 nM)
# How it was run: as §1
# [20] = tested on: PXR:RXRa (NR concentration 270 nM, RXRa partner concentration 90 nM)
# How it was run: as §1
Sequence,PBM binding z-score [1],PBM binding z-score [2],PBM binding z-score [3],PBM binding z-score [4],PBM binding z-score [5],PBM binding z-score [6],PBM binding z-score [7],PBM binding z-score [8],PBM binding z-score [9],PBM binding z-score [10],PBM binding z-score [11],PBM binding z-score [12],PBM binding z-score [13],PBM binding z-score [14],PBM binding z-score [15],PBM binding z-score [16],PBM binding z-score [17],PBM binding z-score [18],PBM binding z-score [19],PBM binding z-score [20]
CAAGCTAGGTCAAAGGTCAAAGTCGAGCCAACCA,8.68,7.38,5.19,7.27,2.73,7.38,12.9,10.7,12,12,5.45,6.94,1.27,-0.285,5.21,1.5,9.03,2.23,6.05,–
ATATGTAGCTTAGGGTCATTCAGAAAGTAGGGAA,4.3,4.47,1.67,4.49,1.7,4.7,2.42,3.28,1.35,2.4,0.587,2.1,–,1.21,1.78,0.915,4.2,1.36,3.24,4.04
CAAACTAGGTCAAAGGACAGTGAAAGGCGACGTA,3.9,3.01,0.388,2.12,0.744,5.51,10.3,8.88,8.82,10.4,8,8.6,–,4.51,2.88,0.371,2.48,0.774,3.99,1.45
CCTACTGGGCCAAAGGTCTTTGATTCCAATGCTC,-0.409,-0.406,-0.413,0.232,-0.841,4.15,8.96,8.59,7.74,9.9,5.05,5.18,0.12,-0.165,0.366,-0.504,0.354,-0.497,0.448,–
ACTAGTGGGTCAGCTGAGGTCACACACAATTCGG,4.98,5.49,2.88,4.54,0.173,4.9,6.38,5.68,3.12,4.86,6.51,6.96,1.71,0.986,4.18,1.68,5.69,1.85,4.45,–
ATCGAAAGGGCGTGAGGTGAGTATACAGAAAGGC,0.437,0.45,-0.364,0.429,-0.169,1.36,0.822,0.778,0.328,0.452,-0.47,1.02,0.673,0.814,0.257,0.256,1.08,0.276,1.89,–
CGAACTAGGGCACCAGGACAGTGAAGAGGTTGGA,-0.211,-0.347,-0.377,-0.672,-1.24,2.31,4.04,3.54,1.13,2.7,7.2,6.94,–,-0.192,0.184,-0.309,-0.404,-1.02,1.42,-0.709

# — the supplement of paper PMC6555819
